Here are results for 40 targets from the supplement of paper PMC4188521.

Compound in this assay: CCc1cnn2c(NCc3ccc[n+]([O-])c3)cc(N3CCCC[C@H]3CCO)nc12 [dinaciclib]
In words: cell viability remaining relative to DMSO control; higher = less cytotoxic (more viable cells). To be noted: 100 nM; 24 h. As for the experimental part:
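Solid tumor cell lines were treated with dinaciclib (100 nM) for 24 hr. Viability was measured by CellTiter-Glo ATP luminescence and expressed as % of DMSO-treated control wells (mean of 2-6 plates, triplicate wells per plate).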
Turning to DV90, the cell viability remaining is 56.2%.

Regarding A204, the cell viability remaining was found to be 40.8%. With OE19 the figure was 77.7%. In the case of HEC59, the cell viability remaining was 67.6%. As for SW1088, the cell viability remaining is 58%. AN3CA: the cell viability remaining stood at 13.9%.

Consider OVSAHO, for which the cell viability remaining stood at 61.8%. With CAL54 the figure was 78.9%; with A498, 68.3%; with H2228, 36.4%. On to H292, for which the cell viability remaining came out at 51.5%. With RMUGS the figure was 62%. As to SKUT1, the cell viability remaining came out at 74.7%. For the target H1437, the cell viability remaining was 41.9%.

MALME3M: the cell viability remaining was 54.4%. On to ACHN, for which the cell viability remaining turned out to be 72.1%. For ESS1, the cell viability remaining worked out at 73.5%. With H661 the figure was 34.6%; with SNU16, 52.2%. Consider G401, for which the cell viability remaining amounted to 10.4%. With OAW42 the figure was 44.2%; with OE33, 51.6%. For the target HT29, the cell viability remaining turned out to be 57.8%. In the case of SW1783, the cell viability remaining is 72.9%. In the case of IGROV1, the cell viability remaining was 103%. For U2OS, the cell viability remaining was 36.4%. Take SKOV3: the cell viability remaining was found to be 81.1%. With CHP212 the figure was 19.7%; with AU565, 39.3%. For HS294T, the cell viability remaining worked out at 52.6%. Turning to COLO320DM, the cell viability remaining was found to be 17.1%. Turning to 769P, the cell viability remaining worked out at 57.5%. In the case of HT144, the cell viability remaining was found to be 48.6%. With DU145 the figure was 81.7%; with DBTRG05MG, 81.7%. With SKCO1 the figure was 89.8%; with H146, 86.5%.

On to HEC151, for which the cell viability remaining was determined as 39%. On to H2030, for which the cell viability remaining was 91.9%.

On to EFO27, for which the cell viability remaining was determined as 106%.
